Source: PubChem
TDP1 cell noCPT: qHTS for Inhibitors of human tyrosyl-DNA phosphodiesterase 1 (TDP1): qHTS in cells in absence of CPT; 420,000 tested, 15% active; AID 686978, 2013; DT40 Tdp1-/- hTDP1 cells, no CPT, ATP luminescence, 48 h; Potency, µM (highest dose often 46.2 µM), without a hit: at the top dose activity change, negative = growth inhibition, most hits filed as inhibitors; note: potency is the fitted concentration of half-maximal effect; % is set by controls: 0 for no effect and ±100 for the full control effect; nearly all actives have a fitted effect of over 55% in size
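No-CPT arm: Tdp1-/-;hTDP1 DT40 cells (400/well) plus compounds, incubated ≥48 hr at 37 °C. Readout CellTiter-Glo luminescence.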
D3 ag: agonists of human D3 dopamine receptor; P35462; AID 652048; 410,000 tested, 0.58% active; max activation, %; D3R DiscoveRx beta-arrestin cells, luminescence, 90 min; in the data active = max activation above about 30%; note: 0% is about no effect
Target sequence (P35462 whole entry, looked up): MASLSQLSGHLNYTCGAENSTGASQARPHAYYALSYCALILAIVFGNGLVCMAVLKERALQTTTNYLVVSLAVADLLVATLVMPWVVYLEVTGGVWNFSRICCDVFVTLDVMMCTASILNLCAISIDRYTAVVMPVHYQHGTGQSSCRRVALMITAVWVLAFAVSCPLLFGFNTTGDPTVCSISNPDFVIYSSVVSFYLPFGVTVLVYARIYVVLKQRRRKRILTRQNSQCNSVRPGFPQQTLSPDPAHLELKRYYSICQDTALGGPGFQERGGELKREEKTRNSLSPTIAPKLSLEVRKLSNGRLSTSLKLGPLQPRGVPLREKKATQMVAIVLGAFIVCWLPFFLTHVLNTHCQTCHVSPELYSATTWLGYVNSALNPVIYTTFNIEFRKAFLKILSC
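Agonist mode: compounds and dopamine controls were applied to plated cells for 90 min at 37 degrees C after an overnight attachment at 1500 cells/well. Luminescent read-out followed 30 - 60 minutes at room temperature with DiscoveRx detection reagent.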
D3 antag: blocks the human D3 dopamine receptor; AID 652054; max response, negative = inhibition, %; 360,000 tested, 2.5% active; P35462; D3R cells, DiscoveRx beta-arrestin luminescence, antagonist mode; stronger effect = lower value; in the data active = max response below about -50%; inconclusive = no clear call, values can overlap the other calls; note: % is set by controls: 0 for no effect and ±100 for the full control effect
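Cells expressing the human receptor were seeded at 1500 cells/well, incubated overnight at 37 degrees C in 5% CO2, then exposed to library compounds with dopamine controls for 90 minutes at 37 degrees C before luminescent detection.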
ClpP mod: qHTS Assay for Activators of ClpP. ATP-dependent Clp protease proteolytic subunit (Bacillus subtilis (strain 168)), P80244. purified B. subtilis ClpP, FRET peptide cleavage, 20 min. Potency, µM (highest dose often 57.5 µM), inactives show at the highest dose activity change, negative = active. 340,000 tested, 1.9% active. AID 651965, 2013; active = well fitted falling curve with a large enough effect; inconclusive = small, poorly fitted or top-dose-only effect; inactive = no such curve, though single readings can be large or run the other way; note: potency is the fitted concentration of half-maximal effect; the source files actives as falling curves though it sought activators and does not explain the sign; nearly all actives have a fitted effect of over 65% in size
Target sequence (P80244 whole entry, looked up): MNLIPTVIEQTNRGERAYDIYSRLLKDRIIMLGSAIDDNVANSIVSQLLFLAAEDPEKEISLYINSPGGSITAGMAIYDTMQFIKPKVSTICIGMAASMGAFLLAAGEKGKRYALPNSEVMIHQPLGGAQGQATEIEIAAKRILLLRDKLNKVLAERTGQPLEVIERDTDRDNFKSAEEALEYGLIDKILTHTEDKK
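Buffer: 100 mM Tris/HCl pH8, 100 mM KCl, 0.05% low protease BSA, 2.5% glycerol, 0.01% Tween-20. ClpP 10 microg/mL final; 20 min RT; delta FRET normalized to ADEP and DMSO controls.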
DT40 TDP1 CPT: growth inhibition of DT40 Tdp1-/-;hTDP1 cells with camptothecin (screen for TDP1 inhibitors); chicken DT40 Tdp1-/-;hTDP1 cells + 20 nM CPT, ATP luminescence, 48 h; 420,000 tested, 12% active; Potency, µM (highest dose often 46.2 µM), inactives show top-dose activity change, negative = growth inhibition, usual class: inhibitors; note: potency is the fitted concentration of half-maximal effect; % is set by controls: 0 for no effect and ±100 for the full control effect; nearly all actives have a fitted effect of over 55% in size
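Cell growth measured by CellTiter-Glo luminescence after a minimum 48 h, 37 C compound exposure with 20 nM CPT in Tdp1-knockout DT40 cells stably expressing hTDP1, seeded 400/well; qHTS titration format.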
IL1B secr inh: blocks inflammasome-driven IL-1 beta release; 360,000 tested, 4.7% active; activity change, % at 57.5 µM; AID 743279; THP-1 LPS/ATP IL-1B secretion, AlphaLISA, 16 h; stronger effect = lower value; in the data active = activity change below about -50%; inconclusive = mostly about -30% to -49%; note: % is set by controls: 0 for no effect and ±100 for the full control effect
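Secreted IL-1B measured by AlphaLISA bead assay after 16 h compound exposure of THP-1 cells; compounds (final up to 57.5 uM) added 1 h before LPS (250 ng/mL) and ATP (1.25 mM) stimulation; lower signal means less secretion.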
* hit, by the source's call; ? = inconclusive; / = no result shown; [ ] = dose if it differs, or a comment. Rows were chosen to be rich in hits. Some 21% of all compounds tested hit in one or more screens of this group. Unless noted, calls come from the whole dose curve; as a rule, active = well fitted inhibition curve with a large enough effect; inconclusive = small, poorly fitted or top-dose-only effect; inactive = flat fitted curve, though single readings scatter.

SMILES	TDP1 cell noCPT	D3 ag	D3 antag	ClpP mod	DT40 TDP1 CPT	IL1B secr inh
O=C1NC(Cc2ccccc2)c2nc3cc(F)ccc3c(=O)n2-c2cc3ccccc3cc21 (configuration not stated)	5.8µM*	-1.1	-2.4	?	5.17µM*	-10.7
O=C(C[n+]1cccc(Br)c1)c1ccc2ccccc2c1	-98.8%	/	/	-1.5%	-107.2%	/
Cc1ccc(CNC(=O)c2c(-c3ccccc3Cl)noc2C)o1	?	-12.7	/	-1.1%	?	/
Cc1cc(C(C)(C)C)oc1C(=O)N(CC(=O)NC1CCCC1)c1cccc(C(F)(F)F)c1	?	-2.5	-22.7	0.2%	18.4µM*	-21.3
O=c1cc(-c2ccccc2)oc2ccc3ccccc3c12	?	-0.9	15.3	-23.0%	?	6.4
COC(=O)c1cccc(C23CC4(C2)[C@H](CN(C)[C@@H]4c2ccccc2)C3c2ccccc2)c1 (some centres not stated)	23.1µM*	-3.5	-28.2	-1.8%	20.6µM*	0.0
COc1cccc(NC(=S)N(CCc2ccc(OC)c(OC)c2)Cc2ccccn2)c1	-29.7%	-19.0	-53.2*	/	-23.0%	-28.9
CCCN(CCC)C(=O)Cc1coc2ccc3ccccc3c12	18.4µM*	-1.2	-6.2	-0.8%	?	-1.8
COc1ccc(C2c3c(n(C)c4ccccc34)C(=O)N2CC(=O)Nc2cc(Cl)ccc2C)cc1 (configuration not stated)	20.6µM*	-24.0	/	?	?	/
Cc1ccc(CN2CCOc3ccc(C(C)(O)COc4ccccc4)cc3C2)o1 (configuration not stated)	-13.6%	/	/	/	0.3%[9.04 µM]	/
O=C(NCc1ccccc1)c1cc(C2CCCN(C(=O)CCc3ccccc3)C2)on1 (configuration not stated)	?	-6.4	-19.4	-0.9%	-19.3%	-6.6
CC(=O)N1c2nc(C(C)C)nn2C2(CCCCC2)[C@@H]2CCCC[C@@H]21	1.84µM*	-8.6	/	-0.1%	4.11µM*	/
S=c1[nH]nc(C2CCCCC2)o1	11.0%	-2.1	?	/	0.1%	13.4
CCN(CC)C(=O)c1sc2c(c1C)c(=O)n(CCc1ccccc1)c(=O)n2Cc1cc(C)ccc1C	2.3%	3.9	/	-1.4%	-1.3%	/
CCOc1ccc(N2C(=O)N(Cc3ccc(C)cc3C)c3ccccc3S2(=O)=O)cc1	16.4µM*	-19.2	/	1.0%	?	/
N#CCCn1c(-c2nonc2NC(=O)c2ccccc2Cl)nc2ccccc21	-23.4%	-8.5	17.9	-1.0%	-15.4%	2.9
CCOC(=O)c1c(NC(=O)c2nc(S(C)(=O)=O)ncc2Cl)sc(C(C)=O)c1C	0.92µM*	6.6	/	-1.0%	0.581µM*	/
C=CCNc1nc2cc(-c3cccc(Cl)c3)sc2c(=O)n1C	16.4µM*	-0.7	16.3	-14.1%	13µM*	79.1
Cc1cccc(-c2noc(-c3ccccc3OCC(=O)Nc3ccccc3[N+](=O)[O-])n2)c1	16.4µM*	-1.4	/	-1.0%	?	/
NC(c1ccccc1)c1csc(Nc2ccc(C(=O)NCCO)cc2)n1 (configuration not stated)	?	8.3	0.0	-10.9%	?	18.3
O=C(Nc1ccccc1)c1cccc(N2CCCS2(=O)=O)c1	1.7%	-9.1	/	0.6%	-21.1%	/
CC(C)c1ccccc1NC(=O)COC(=O)Cc1c[nH]c2ccccc12	-10.5%	-4.6	0.0	-0.4%	0.082µM*	0.0
COc1cccc(C(=O)c2cn(CC(=O)Nc3cccc(C)c3C)c3nc(C)ccc3c2=O)c1	-12.6%	1.3	/	0.9%	-18.2%	/
C[n+]1ccccc1N1CCN(c2ccccc2Cl)CC1	?	-9.1	12.0	-0.3%	23.1µM*	-3.0
CCCCCC1CCC(C(=O)N2CCOCC2)CC1 (configuration not stated)	-14.7%	1.7	-2.4	-5.1%	-1.9%	-4.9
SMILES	TDP1 cell noCPT	D3 ag	D3 antag	ClpP mod	DT40 TDP1 CPT	IL1B secr inh
COc1ccc(Cn2c(-c3ccc(OC)cc3)n[nH]c2=S)cc1	-22.5%	1.4	-19.2	/	-5.4%	-6.3
CO[C@H]1[C@H](NC(=O)c2ccsc2)c2ccccc2C12CCN(Cc1c(O)ccc3ccccc13)CC2	-26.0%	/	/	/	-28.7%	/
Cc1ccc(OCC(=O)NCCNC(=O)c2ccc(C)nc2)cc1	?	-5.4	-15.6	/	-7.6%	-1.1
Cc1cc2nc(Sc3c([N+](=O)[O-])nc(C)n3Cc3ccccc3)[nH]c2cc1C	11.6µM*	-1.2	-5.2	2.6%	7.31µM*	-97.6*
CCC(C)c1ccccc1N1CC(C(=O)N2CCN(c3ccccc3)CC2)CC1=O (configuration not stated)	23.1µM*	-2.9	3.4	1.4%	14.6µM*	-2.7
Cc1onc(-c2ccccc2)c1C(=O)NC(=S)NNC(=O)c1ccncc1	?	0.2	17.4	3.0%	?	9.8
O=C(Nc1ccc(F)cc1)Nc1ccc(N2CCOCC2)c2nonc12	?	-9.8	-22.0	/	-16.4%	?
CCCn1c(N)c(C(=O)CSc2n[nH]c(-c3ccccc3F)n2)c(=O)n(C)c1=O	23.1µM*	1.9	30.7	-0.9%	20.6µM*	42.7
Cc1cccc(-n2c(SCC(=O)N3CC(=O)Nc4ccccc43)nc3ccccc3c2=O)c1C	18.4µM*	-2.1	2.6	-6.3%	?	-62.4*
O=c1cc(N2CCN(c3ccc(F)cc3)CC2)[nH]c(=O)n1-c1cccc(Br)c1	18.4µM*	0.6	/	-3.6%	10.3µM*	/
CCOC(=O)N1CCN(S(=O)(=O)N2CCCC(C(=O)NCc3cc(Br)ccc3OC)C2)CC1 (configuration not stated)	13µM*	0.1	29.6	1.3%	18.4µM*	-12.2
CCOCCc1nnc(NC(=O)CS(=O)(=O)Cc2ccccc2)s1	-19.0%	-0.2	11.4	/	-15.2%	-7.9
COc1cccc(-c2cnc3c(NC(C)=O)cc(-c4ccncc4)cn23)c1	16.4µM*	-0.2	9.6	-5.0%	?	-4.5
Cc1cc(Br)ccc1NC(=O)Cn1cc(S(=O)(=O)N2CCN(c3ccccc3F)CC2)c2ccccc2c1=O	-26.3%	7.8	/	-3.8%	1.4%	/
